According to PubChem BioAssay:
For some assays here: Entries with a potency or affinity are not part of this list. Calls of active or inactive are those of the source. Unless noted, the rule behind the calls is not given here.

What follows are molecules tested against Protein kinase 7 (PK7), Plasmodium falciparum 3D7 (PF3D7_0213400) (UniProt Q7YTF7) (assay: inhibition of Plasmodium PK7 catalytic activity – biochemical, TCAMS antimalarial set, Kinase-Glo luminescence (AID 1159587)). Settings: recombinant PfPK7, Kinase-Glo ATP depletion luminescence.
Protein kinase 7 (PK7), Plasmodium falciparum 3D7 (PF3D7_0213400), sequence (Q7YTF7 1-343): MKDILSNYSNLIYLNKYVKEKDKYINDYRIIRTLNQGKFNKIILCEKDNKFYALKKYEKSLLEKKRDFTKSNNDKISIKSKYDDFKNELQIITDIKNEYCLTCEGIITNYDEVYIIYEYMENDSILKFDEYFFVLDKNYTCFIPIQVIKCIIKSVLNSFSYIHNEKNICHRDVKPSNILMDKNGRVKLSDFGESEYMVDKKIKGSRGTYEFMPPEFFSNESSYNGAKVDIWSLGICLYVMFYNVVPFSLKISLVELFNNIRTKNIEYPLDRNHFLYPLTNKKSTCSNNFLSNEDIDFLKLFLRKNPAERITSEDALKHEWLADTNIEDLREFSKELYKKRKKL

outcome, inactive:
COc1cc(NC(=O)c2sc(-c3ccc(Cl)cc3)cc2NC(=O)c2cccc(N(C)C)c2)ccc1OCCN1CCCC1
O=C(Nc1ccc(F)c([N+](=O)[O-])c1)Nc1cc(C(F)(F)F)ccc1Cl
COc1cc(CN2CCC(C(=O)Nc3ccc(-c4cccc(C)c4)cc3)CC2)ccc1O
CN1CCN(c2ccnc3ccc(NC(=O)N(C)c4ccc(Cl)c(Cl)c4)cc23)CC1
CCCCc1ccc(C(=O)Nc2ccc3nc(N4CCN(C)CC4)cc(C)c3c2)cc1
Cc1cc2nc(/N=C(\N)NC(=O)NC3CCCCC3)nc(C)c2cc1C
CC(C)N1CCN(C(CN2CCN(CCCOc3ccc(-c4ccccc4)cc3)CC2)c2ccc(F)cc2)CC1 (stereo not given)
COc1cc2nc(N(C)C)nc(Nc3ccc(OCc4ccccc4)cc3)c2cc1OC
COc1ccccc1-c1cc(C(=O)N2CCN(S(=O)(=O)c3ccc(C)cc3)CC2)[nH]n1
Cc1noc(C)c1-c1cccc(CNCc2cccc(-c3ccc(-c4nc5ccccc5[nH]4)s3)c2)c1
CNC(=O)NC1=NC(C)(C)N(OCc2ccc(Cl)c(Cl)c2)C(NC(=O)NC)=N1
CSC1=NC2(CC(c3cccc(C)c3)c3cc(Cl)c(O)cc3O2)CC(C)(C)N1 (stereo not given)
Cc1ccc(F)c(OC2CCN(c3ccc(C(=O)NC4CC4)cn3)CC2)c1
Nc1cccc(CNCc2cccc(-c3ccc(-c4nc5ccc(C(F)(F)F)cc5[nH]4)cc3)c2)c1
CCCCCCCCn1ccc(=N)cc1
CC(C)N1CCCN(C(=O)C2CCN(c3ccc(C(=O)N4CCCC4)cn3)CC2)CC1
COc1ccc2nc(C)cc(Nc3ccc(Oc4ccc5ccccc5c4)c(Cl)c3)c2c1
CCOc1ccc2c(NN=Cc3cccc(Cl)c3)cc(C)nc2c1
Nc1nc(N)c2cc(Sc3ccc4ccccc4c3)ccc2n1
COC(=O)c1ccc2nc(-c3ccc(/C=C/C(=O)NC4CCN(Cc5ccccc5)CC4)cc3)[nH]c2c1
O=C(NC1CC1)c1cnc(N2CCC(OCc3ccccc3)CC2)c(Cl)c1
C[C@@H](COc1ccc(-c2ccccc2)cc1)CON1C(N)=NC(N)=NC1(C)C
Cc1ccc2nc(Nc3ccc(Nc4nc5ccc(C)cc5[nH]4)c(C)c3)[nH]c2c1
Cc1cc(N2CCOCC2)nc2ccc(NC(=O)c3cccc([N+](=O)[O-])c3)cc12
Cc1cc(C2CCN(CCCCNC(=O)c3ccc(NC(=O)c4ccc(Cl)cc4)cc3)CC2)c(C)cc1OCc1ccncc1
N#Cc1ccc(C=Cc2nccc3c2[nH]c2ccccc23)cc1
Cc1ccc(F)cc1-c1cc(N2CCCN(C(=O)c3ccc(Br)o3)CC2)ncn1
CS(=O)(=O)c1cc2c(Nc3ccc(N4CCOCC4)cc3)c(C(N)=O)cnc2cc1Br
Cc1ccc(Cn2ncc(N3CCC(N)CC3)c(Cl)c2=O)cc1NC(=O)Nc1ccc(-c2ccccc2)cc1
COc1ccc(C=C2SC(=O)NC2=Nc2ccccc2)c(OC)c1
Cc1nnsc1C(=O)Nc1ccc(-c2ccc(-c3nc4ccccc4[nH]3)s2)cc1
C=CCc1cc(Br)ccc1OCCCON1C(N)=NC(N)=NC1(C)C
CCOc1c(OC)ccc2c1CCN(CCN1CCC(CNC(=O)c3ccc(-c4ccc(C(F)(F)F)cc4)cc3)CC1)C2
C(=N\Nc1nccc2sc(-c3cccnc3)cc12)/c1ccncc1
O=C(C=Cc1ccc(Cl)c(Cl)c1)NCCCCCN1CCCC(CCCNS(=O)(=O)c2ccc(Br)cc2)C1 (stereo not given)
COc1cc(OCCCN(C)Cc2ccc(OC)c(OC)c2)ccc1NC(=O)c1cccc2c(=O)c3cccc(F)c3[nH]c12
Cc1ccc(NC(=O)NC2CCN(CCCCCNC(=O)[C@@H]3C[C@H]3c3ccc(Cl)c(Cl)c3)CC2)cc1
CN(C)S(=O)(=O)c1cc(-c2ccc3nccc(-c4cccc(S(N)(=O)=O)c4)c3c2)cnc1N
O=S(=O)(c1cc(Cl)ccc1Cl)N1CCCCC(c2ccc(C(F)(F)F)cc2)=N1
Oc1cccc(-c2nc(-c3ccccc3)c(-c3ccc(Oc4ccc(-c5[nH]c(-c6cccc(O)c6)nc5-c5ccccc5)cc4)cc3)[nH]2)c1

The molecules below were run against Calcium-dependent protein kinase 4 (Plasmodium falciparum (isolate 3D7)) (UniProt Q8IBS5) (assay: PfCDPK4 kinase inhibitors, biochemical, TCAMS library (AID 1159588; cut-off not given, nearly all actives have IC50 up to about 0.91 µM)). Settings: recombinant PfCDPK4, Kinase-Glo ATP depletion luminescence.
Calcium-dependent protein kinase 4 (Plasmodium falciparum (isolate 3D7)), sequence (Q8IBS5 whole entry, looked up): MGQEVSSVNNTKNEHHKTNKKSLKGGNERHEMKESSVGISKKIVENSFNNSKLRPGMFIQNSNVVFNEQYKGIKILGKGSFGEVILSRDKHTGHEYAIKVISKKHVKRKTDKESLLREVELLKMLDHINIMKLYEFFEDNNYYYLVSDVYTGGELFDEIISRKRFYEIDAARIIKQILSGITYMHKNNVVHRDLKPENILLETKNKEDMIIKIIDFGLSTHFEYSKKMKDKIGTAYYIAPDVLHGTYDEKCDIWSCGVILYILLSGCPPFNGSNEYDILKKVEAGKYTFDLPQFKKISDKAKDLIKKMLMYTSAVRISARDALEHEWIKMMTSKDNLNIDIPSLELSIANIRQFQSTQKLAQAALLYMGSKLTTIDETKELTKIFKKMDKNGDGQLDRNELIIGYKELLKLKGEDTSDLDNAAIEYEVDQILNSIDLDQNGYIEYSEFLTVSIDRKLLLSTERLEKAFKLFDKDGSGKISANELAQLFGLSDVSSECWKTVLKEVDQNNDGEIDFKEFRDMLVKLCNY

outcome, inactive:
COc1cc(NC(=O)c2sc(-c3ccc(Cl)cc3)cc2NC(=O)c2cccc(N(C)C)c2)ccc1OCCN1CCCC1
O=C(Nc1ccc(F)c([N+](=O)[O-])c1)Nc1cc(C(F)(F)F)ccc1Cl
COc1cc(CN2CCC(C(=O)Nc3ccc(-c4cccc(C)c4)cc3)CC2)ccc1O
CN1CCN(c2ccnc3ccc(NC(=O)N(C)c4ccc(Cl)c(Cl)c4)cc23)CC1
CCCCc1ccc(C(=O)Nc2ccc3nc(N4CCN(C)CC4)cc(C)c3c2)cc1
Cc1cc2nc(/N=C(\N)NC(=O)NC3CCCCC3)nc(C)c2cc1C
CC(C)N1CCN(C(CN2CCN(CCCOc3ccc(-c4ccccc4)cc3)CC2)c2ccc(F)cc2)CC1 (stereo not given)
COc1cc2nc(N(C)C)nc(Nc3ccc(OCc4ccccc4)cc3)c2cc1OC
COc1ccccc1-c1cc(C(=O)N2CCN(S(=O)(=O)c3ccc(C)cc3)CC2)[nH]n1
Cc1noc(C)c1-c1cccc(CNCc2cccc(-c3ccc(-c4nc5ccccc5[nH]4)s3)c2)c1
CNC(=O)NC1=NC(C)(C)N(OCc2ccc(Cl)c(Cl)c2)C(NC(=O)NC)=N1
CSC1=NC2(CC(c3cccc(C)c3)c3cc(Cl)c(O)cc3O2)CC(C)(C)N1 (stereo not given)
Cc1ccc(F)c(OC2CCN(c3ccc(C(=O)NC4CC4)cn3)CC2)c1
Nc1cccc(CNCc2cccc(-c3ccc(-c4nc5ccc(C(F)(F)F)cc5[nH]4)cc3)c2)c1
CCCCCCCCn1ccc(=N)cc1
CC(C)N1CCCN(C(=O)C2CCN(c3ccc(C(=O)N4CCCC4)cn3)CC2)CC1
COc1ccc2nc(C)cc(Nc3ccc(Oc4ccc5ccccc5c4)c(Cl)c3)c2c1
CCOc1ccc2c(NN=Cc3cccc(Cl)c3)cc(C)nc2c1
Nc1nc(N)c2cc(Sc3ccc4ccccc4c3)ccc2n1
COC(=O)c1ccc2nc(-c3ccc(/C=C/C(=O)NC4CCN(Cc5ccccc5)CC4)cc3)[nH]c2c1
O=C(NC1CC1)c1cnc(N2CCC(OCc3ccccc3)CC2)c(Cl)c1
C[C@@H](COc1ccc(-c2ccccc2)cc1)CON1C(N)=NC(N)=NC1(C)C
Cc1ccc2nc(Nc3ccc(Nc4nc5ccc(C)cc5[nH]4)c(C)c3)[nH]c2c1
Cc1cc(N2CCOCC2)nc2ccc(NC(=O)c3cccc([N+](=O)[O-])c3)cc12
Cc1cc(C2CCN(CCCCNC(=O)c3ccc(NC(=O)c4ccc(Cl)cc4)cc3)CC2)c(C)cc1OCc1ccncc1
N#Cc1ccc(C=Cc2nccc3c2[nH]c2ccccc23)cc1
Cc1ccc(F)cc1-c1cc(N2CCCN(C(=O)c3ccc(Br)o3)CC2)ncn1
CS(=O)(=O)c1cc2c(Nc3ccc(N4CCOCC4)cc3)c(C(N)=O)cnc2cc1Br
Cc1ccc(Cn2ncc(N3CCC(N)CC3)c(Cl)c2=O)cc1NC(=O)Nc1ccc(-c2ccccc2)cc1
COc1ccc(C=C2SC(=O)NC2=Nc2ccccc2)c(OC)c1
Cc1nnsc1C(=O)Nc1ccc(-c2ccc(-c3nc4ccccc4[nH]3)s2)cc1
C=CCc1cc(Br)ccc1OCCCON1C(N)=NC(N)=NC1(C)C
CCOc1c(OC)ccc2c1CCN(CCN1CCC(CNC(=O)c3ccc(-c4ccc(C(F)(F)F)cc4)cc3)CC1)C2
C(=N\Nc1nccc2sc(-c3cccnc3)cc12)/c1ccncc1
O=C(C=Cc1ccc(Cl)c(Cl)c1)NCCCCCN1CCCC(CCCNS(=O)(=O)c2ccc(Br)cc2)C1 (stereo not given)
COc1cc(OCCCN(C)Cc2ccc(OC)c(OC)c2)ccc1NC(=O)c1cccc2c(=O)c3cccc(F)c3[nH]c12
Cc1ccc(NC(=O)NC2CCN(CCCCCNC(=O)[C@@H]3C[C@H]3c3ccc(Cl)c(Cl)c3)CC2)cc1
CN(C)S(=O)(=O)c1cc(-c2ccc3nccc(-c4cccc(S(N)(=O)=O)c4)c3c2)cnc1N
O=S(=O)(c1cc(Cl)ccc1Cl)N1CCCCC(c2ccc(C(F)(F)F)cc2)=N1
Oc1cccc(-c2nc(-c3ccccc3)c(-c3ccc(Oc4ccc(-c5[nH]c(-c6cccc(O)c6)nc5-c5ccccc5)cc4)cc3)[nH]2)c1
